ST2 inh = inhibitors of human ST2 (IL1RL1) binding to IL-33. actives 2.3% (n = 78,000). inhibition, % for hits at 17 µM. Q01638. AID 1259354. AlphaLISA ST2-Fc/biotin-IL-33 interaction, 1 h; in the data active = inhibition above about 30%
Target sequence (Q01638 whole entry, looked up): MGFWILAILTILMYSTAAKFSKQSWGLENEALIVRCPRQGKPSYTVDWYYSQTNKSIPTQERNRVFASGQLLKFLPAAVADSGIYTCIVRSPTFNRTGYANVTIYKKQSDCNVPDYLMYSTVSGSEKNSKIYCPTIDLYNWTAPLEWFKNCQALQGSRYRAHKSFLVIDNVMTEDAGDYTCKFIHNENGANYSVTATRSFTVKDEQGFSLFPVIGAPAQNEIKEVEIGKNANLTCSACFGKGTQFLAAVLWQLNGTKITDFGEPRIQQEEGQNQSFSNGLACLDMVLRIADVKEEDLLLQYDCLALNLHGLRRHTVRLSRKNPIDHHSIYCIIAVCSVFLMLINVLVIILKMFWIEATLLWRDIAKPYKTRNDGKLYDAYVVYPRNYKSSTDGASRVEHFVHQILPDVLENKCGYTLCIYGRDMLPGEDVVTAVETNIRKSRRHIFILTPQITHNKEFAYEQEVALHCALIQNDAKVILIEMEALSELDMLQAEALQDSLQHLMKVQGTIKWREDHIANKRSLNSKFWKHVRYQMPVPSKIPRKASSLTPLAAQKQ
Numbers without * were called inactive; i = inactive; ! = not confirmed by another sample. Shown is part of a subset that was picked to be rich in hits.

SMILES	ST2 inh
Clc1ccc(-c2ncnn2-c2ccc(Br)cc2)cc1	33%*!
Nc1c(Cl)cc(Cl)cc1[N+](=O)[O-]	37%*
CCOC(=O)c1c(NC(=O)c2ccc(Br)s2)sc2c1CCN(C)C2	i
O=C1NC[C@@H](CCC(=O)N2CCOCC2)N2C[C@@H](NC(=S)NCc3ccco3)C[C@@H]12	i
CCOc1ccc(C2=CC(=O)C(CC(=O)O)CC2)cc1 (stereo not given)	i
CNc1ncccc1CN(Cc1ccc(F)cc1)CC1CCCO1 (stereo not given)	i
COc1ccc(Nc2cc(C)nc(Nc3ccc(NC(=O)CCC4CCCCC4)cc3)n2)cc1	40%*
Cc1cn2cc(CNC(=O)c3ccc(C4CCCO4)s3)nc2s1 (stereo not given)	i
COc1cc(OC)cc(C(=O)N(c2ccc(OC)cc2OC)C2C=CS(=O)(=O)C2)c1 (stereo not given)	i
Cc1nc(CN2CCN(Cc3nc(-c4ccccn4)no3)CC2)cs1	i
O=c1oc2cc([N+](=O)[O-])ccc2nc1C=C(O)c1ccc(Cl)cc1	i
CS(=O)(=O)c1ccc(CN2C[C@H](O)C[C@H]2c2nc(-c3ccc(C(F)(F)F)cc3)no2)cc1	i
O=C(NC1CCCCCCC1)C1CCCN1S(=O)(=O)c1ccccc1 (stereo not given)	i
Cc1ccsc1CN(C)C(=O)c1cnn2ccn(C)c12	i
COc1ccccc1CN(C(=O)Cc1ccc(O)c(Cl)c1)C1CC1	i
COc1cc([N+](=O)[O-])ccc1NC(=O)c1cc(I)ccc1Cl	i
COCCC(=O)NC1CCCN(CCc2ccccc2)C1 (stereo not given)	i
CC(=O)c1ccc(NC(=O)CN2CCCN(Cc3ccc(C)cc3)S2(=O)=O)cc1	i
CC(=O)Nc1ccc(CN2CCCC(N3CCN(Cc4ccc5c(c4)OCO5)CC3)C2)cc1 (stereo not given)	i
CCOC(=O)C1Nc2c(ccc(C(=O)O)c2C)C2C=CCC12 (stereo not given)	i
Cc1ccc2nc(-c3ccc(C)o3)c(Nc3ccc4c(c3)OCCO4)n2c1	i
CCc1ccc(OCCN(C)C(=O)c2ccc(C)[nH]c2=O)cc1	i
COc1ccc(C2=CC(=O)Nc3ccccc3S2)cc1	i
O=C(NCc1cccs1)C1CC(=O)N(C2CCCCCC2)C1 (stereo not given)	i
O=C(Nc1nccs1)c1ccc(C(=O)Nc2nccs2)cc1	i
SMILES	ST2 inh
O=C(CCc1ccccc1)Nc1ccccc1I	i
CC(O)c1cccc(-c2cc(NC3CCNCC3)nc3[nH]ccc23)n1 (stereo not given)	46%*
CCOc1cccc2cc(C(=O)NC(C)=O)c(=Nc3ccc(F)cc3)oc12	i
COc1cc(OC)c(OC)cc1/C=C1\N=C(c2ccc(OC)c([N+](=O)[O-])c2)OC1=O	i
O=C(CN1C(=O)/C(=C\c2ccc(C(F)(F)F)cc2)Sc2ccccc21)N1CCCC1	30%*
O=C(CSc1nnc2c3ccccc3n(CCc3ccccc3)c2n1)N1CCOCC1	33%*
CCN(CC)S(=O)(=O)c1ccc2oc(C(=O)NCc3ccccn3)c(C)c2c1	i
N#C/C(=C/c1ccccc1Cl)c1nc(-c2ccccc2)cs1	65%*
O=c1cc2oc3cc(O)c(O)cc3c(-c3ccccc3)c-2cc1O	36%*
CCN(CC)S(=O)(=O)c1ccc(C(=O)N=c2sc3cccc(Cl)c3n2C)cc1	i
O=C(Nc1ccc2nsnc2c1)N1CCCCCC1	i
O=C(Nc1ccc(F)c(Cl)c1)c1cc2c(=O)oc3ccccc3c2s1	i
O=C(CCC1CCN(C(=O)C2CC=CCC2)CC1)NCc1cccc(C(F)(F)F)c1 (stereo not given)	i
Cn1nc(-c2c(-c3ccccc3)ncn2C2CCNC2)c2c(Cl)cccc21 (stereo not given)	i
Cc1ccc(NCC(O)COc2ccccc2)cc1C (stereo not given)	35%*
CSc1nc2c(sc3ccccc32)c(=O)n1Cc1ccco1	i
Cn1ccnc1CN1CCOC(CCc2ccccc2)C1 (stereo not given)	i
Cc1nn(C)c(Cl)c1-c1c(-c2ccccc2)ncn1C1CC=CC1	i
COc1ccccc1OCC(=O)N(C1CCCCC1)C1CCCCC1	i
O=C(O)c1cccc(Nc2nc(-c3cccs3)cs2)c1	i
Oc1ccccc1/C=C/c1nc(-c2ccccc2O)n(-c2ccccc2)n1	36%*
COc1ccccc1NC1=CC(=NS(=O)(=O)c2ccc(F)cc2)c2ccccc2C1=O	95%*
COc1ccccc1OCCCOc1ccc(/C=C2/C(=N)N3C=CSC3=NC2=O)cc1OC	34%*
c1ccc(N2CCN(Cc3ccco3)CC2)cc1	i
COC(=O)C1C(=O)C2=C(CC1C)NC(C)=C(C(=O)OC(C)C)C2c1ccc(OC)cc1 (stereo not given)	i
SMILES	ST2 inh
CCc1ccc(C(=O)c2c[nH]c3ccc(F)cc3c2=O)cc1	42%*
Cc1nc2c(c(NCc3ccc(C(=O)N4CCCC4)cc3)n1)CCNC2	i
Cc1ccccc1/C=C1\SC(N2CCOCC2)=NC1=O	i
COc1ccc(NC(=O)CC2CCCCC2)c(OC)c1	i
COc1cccc(C2C(C(N)=O)=C(C)Nc3nc(SCc4ccccc4F)nn32)c1 (stereo not given)	i
O=C(Nc1ccc(O)c(-c2nc3ccccc3o2)c1)c1cccc(Cl)c1Cl	i
CN(Cc1cn2c3ccccc3n(C)c2n1)C12CC3CC(CC(C3)C1)C2	i
COc1ccc2cc3cc(C(=O)Nc4cccnc4)oc3nc2c1	i
Cc1ocnc1C(=O)N1CCCN(CC2CC2)C(C(C)C)C1 (stereo not given)	i
N/C(=N/OC(=O)c1cccc(F)c1)c1ccncc1	i
Cc1ccc(C2(O)CCN(c3nc4ccccc4s3)CC2)nc1	i
COc1cc(/C=C/c2cc(O)cc(O)c2)ccc1O	i
CCCCCCCCCCCc1cc(O)cc(O)c1	i
CN(C)c1nc2c(c(=O)[nH]1)CCN(C(=O)c1ccccc1C(F)(F)F)C2	i
c1cncc(-c2nccn2CCn2ccnc2)c1	i
CCOC(=O)C(C)(C)Sc1nc2c(c(=O)n1-c1ccc(Cl)cc1)SCC2	i
Cc1cc(C)c2ccc(CO)nc2c1O	i
O=C1NC(=Nc2ccc(Br)cc2)SC1Cc1ccccc1 (stereo not given)	i
CC(=O)c1ccc(NC(=O)C(Cc2ccccc2)N2C(=O)c3ccccc3C2=O)cc1 (stereo not given)	i
COc1ccc(C(=O)Nc2ccc3nn(-c4ccc(Cl)cc4)nc3c2)cc1	37%*
CN(C)c1ccc(CN2C[C@H](O)C[C@H]2c2nc(-c3ccccn3)no2)cc1	i
O=C(CC[C@@H]1CNC(=O)[C@@H]2C[C@H](NC(=S)Nc3ccccc3)CN12)NC1CC1	i
N#Cc1cc([N+](=O)[O-])cnc1NCCO	i
C[C@@H](NC(=O)/C(C#N)=C/c1ccc(O)c(O)c1)c1ccccc1	58%*
O=C(Nc1cccc(-c2nc3ccccc3o2)c1)c1cccc([N+](=O)[O-])c1	i
COc1cc(Br)c(Br)c(C=Nc2ccc(F)cc2)c1O	i
